# Screens: PubChem, National Center for Advancing Translational Sciences (NCATS)
# KinaseGlo FLuc: Counterscreen for Luciferase (Kinase-Glo TM) Inhibition. Luciferin 4-monooxygenase (Photuris pensylvanica), Q27757. Kinase-Glo luciferase, ATP luminescence, 8 min. Potency, µM (top dose mostly 38.3 µM), inactives show at the top dose activity change, negative = inhibition, usual class: inhibitors. hit rate 0.28% among 200,000; further: on the % scale 0 is the no-effect control and ±100 the full control effect; nearly all actives have a fitted effect of over 60% in size
#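 Substrate mix (final 50 mM imidazole pH 7.2, 50 mM KCl, 7 mM MgCl2, 10 uM ATP, 0.01% Tween 20, 0.05% BSA) plus pin-tool compound, then Kinase-Glo detection mix; 8 min ambient, luminescence read.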
# Rab9 promoter act: qHTS Assay for Rab9 Promoter Activators; AID 485297, 2010; Huh7 Rab9 promoter-luciferase reporter, luminescence, 24 h; hit rate 2.8% among 320,000; Potency, µM (series often up to 9.22 µM), for the others: at the highest dose activation, negative = inhibition, most hits filed as activators; further: % of control where 0% means no effect; nearly all actives have a fitted effect of over 60% in size
#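 Luminescence from Amplite-detected luciferase (10 minutes, ambient) reports Rab9 promoter activation. Before that, stable Rab9-luciferase Huh7 cells (1500/well, reduced-serum OP-MEM I plus 10% FBS) were exposed to compound for 24 hours at 37C.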
# ELG1 genotoxic: qHTS screen for small molecules that induce genotoxicity in human embryonic kidney (HEK293T) cells expressing luciferase-tagged ELG1 | hit rate 1.3% among 330,000 | HEK293T ELG1-luciferase reporter, luminescence, 16 h | Potency, µM (doses to about 46 µM), for inactives: at the top dose activity change, positive = activation, actives largely listed as activators | AID 504466, 2011; further: % of control where 0% means no effect; nearly all actives have a fitted effect of over 60% in size
#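 ELG1-luciferase HEK293T cells, 2,000/well; compound pinned in; 16 hr, 37 °C, 5% CO2; ONE-Glo, 30 min RT; luminescence on CCD imager.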
# NPC1 promoter act: qHTS Assay for NPC1 Promoter Activators; Huh7 NPC1 promoter luciferase reporter, 24 h; Potency, µM (titrated, usually from 9.22 µM), for the others: at the highest dose activation, actives largely listed as activators; hit rate 2.4% among 320,000; further: % of control where 0% means no effect; nearly all actives have a fitted effect of over 60% in size
#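 Quantitative HTS used a cell-based reporter: Huh7 cells stably bearing the NPC1 promoter upstream of luciferase were treated with compounds for 24 h, and promoter activation was read as luminescence.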
# SMN2 splice up: qHTS Assay for Enhancers of SMN2 Splice Variant Expression. Potency, µM (highest dose often 46.1 µM), inactives show at the highest dose activity change, positive = activation, actives largely listed as activators. hit rate 2.8% among 210,000. HEK293 SMN2-luciferase splicing reporter, luminescence, 30-36 h. AID 1458, 2008; further: % of control where 0% means no effect; nearly all actives have a fitted effect of over 55% in size
#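 qHTS luciferase splicing reporter: luminescence rises when SMN2 exon 7 is included in transfected HEK293 cells. Compound exposure lasted 30-36 h at 37C, with 4.5 mM final sodium butyrate as control, followed by a ONE-Glo read.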
# FLuc modulator: qHTS profiling assay for firefly luciferase inhibitor/activator using purifed enzyme and Km concentrations of substrates (counterscreen for miR-21 project) | purified FLuc, Km substrates, luminescence inhibition | Potency, µM (doses to about 57.5 µM), for inactives: top-dose activity change, negative = inhibition, most hits filed as inhibitors | hit rate 6.9% among 360,000;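 further: plate controls were vehicle for no effect and reference inhibitor for full effect; nearly all actives have a fitted effect of over 55% in size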
# Target sequence (P08659 whole entry, looked up): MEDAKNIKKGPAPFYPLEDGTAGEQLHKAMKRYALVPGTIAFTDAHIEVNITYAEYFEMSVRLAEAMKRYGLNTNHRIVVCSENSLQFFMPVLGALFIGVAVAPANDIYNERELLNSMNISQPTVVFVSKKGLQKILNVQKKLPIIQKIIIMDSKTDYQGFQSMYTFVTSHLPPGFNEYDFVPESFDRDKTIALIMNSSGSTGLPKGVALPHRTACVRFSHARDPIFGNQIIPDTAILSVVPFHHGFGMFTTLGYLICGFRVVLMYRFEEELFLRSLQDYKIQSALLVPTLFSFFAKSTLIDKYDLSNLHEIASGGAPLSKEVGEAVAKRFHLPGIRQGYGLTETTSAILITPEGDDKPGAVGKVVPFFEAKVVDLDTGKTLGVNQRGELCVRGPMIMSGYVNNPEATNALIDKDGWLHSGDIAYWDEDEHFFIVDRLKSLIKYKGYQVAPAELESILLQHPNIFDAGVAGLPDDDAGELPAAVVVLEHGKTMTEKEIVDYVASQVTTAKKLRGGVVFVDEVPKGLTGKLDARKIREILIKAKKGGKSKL
#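 Biochemical qHTS of compounds, final roughly 60 µM downward over six points, against 10 nM purified firefly luciferase using Km concentrations of substrates (10 uM D-luciferin, 10 uM ATP) in Tris acetate pH 7.5 buffer; luminescence output.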
# The depositor's hits bear a star; ? = inconclusive; nt = no result given; [ ] = dose if it differs, or a comment. Only some compounds are listed: those with a hit (about 7.5% of all), similar ones and a draw of the others. The call rests on the fitted dose curve; in most records, active means well fitted curve in the direction sought with a large enough effect; inconclusive means small, poorly fitted or top-dose-only effect, or another doubt; inactive means no such curve, though single readings can be large; an effect the other way counts as inactive or inconclusive. Potency means the concentration at half of the fitted maximal effect.
SMILES,KinaseGlo FLuc,Rab9 promoter act,ELG1 genotoxic,NPC1 promoter act,SMN2 splice up,FLuc modulator
CCCCSCCCNC(=O)C1CCN(Cc2nc(-c3ccc(CC)cc3)oc2C)CC1,nt,nt,nt,nt,2%,-18%
NC(=O)C1CC(=O)N(c2ccc(OCC(=O)Nc3ccc(F)cc3)cc2)C1 (stereo unspecified),nt,10%,4%,7%,nt,-6%
O=C(NCCSCc1c(F)cccc1Cl)Nc1ccccc1,nt,9%,4%,18%,nt,17µM*
CCCOc1ccc(C(=O)Nc2cccnc2)cc1,nt,?,10µM*,2.8µM*,nt,11µM*
CCc1ccc(S(=O)(=O)Nc2cccc(-c3ccc(N4CCC(C)CC4)nn3)c2)s1,nt,nt,nt,nt,nt,1.3µM*
COc1cccc(/C=C/C(=O)OCC(=O)Nc2ccc(Cl)c(S(=O)(=O)N(C)C)c2)c1OC,1%,-2%,2%,0%,5%,13µM*
Cc1ccc2nc(-c3cccc(NC(=O)c4ccco4)c3)[nH]c2c1,?,?,0%,?,13µM*,1.3µM*
Cc1ccccc1OCC(=O)Nc1ccccc1CO,1%,-6%,1%,14%,20%,?
CCOc1ccccc1NC(=O)N1c2ccccc2Sc2ccccc21,nt,nt,nt,nt,?,-2%
Cc1ccc(/C=N/c2sc3c(c2C#N)CCCCC3)o1,?,4µM*,1.5µM*,4.5µM*,-32%,0.17µM*
Cc1ccc(C)n1-n1c(C)nc2sc(-c3ccccc3)cc2c1=O,-1%,?,?,?,-16%,17µM*
COc1cccc(CNC(=O)CCc2c(C)nc3c4c(C)cc(C)nc4nn3c2C)c1,nt,nt,nt,nt,-2%,-3%
Cc1cccc(C(=O)Nc2ccc(O)cc2C(=O)O)c1,-19%,11%,-1%,1%,3%,21µM*
CN(C)c1ccc(N/C=C/C(=O)c2ccccc2)cc1,4µM*,3.2µM*,0.73µM*,2.8µM*,3.2µM*,0.27µM*
O=C(COC(=O)CCCOc1ccccc1)NNC(=O)c1ccc([N+](=O)[O-])cc1,nt,-2%,2%,3%,nt,2%
Cc1ccc2nc(-c3ccc(NC(=O)CCN4C(=O)c5ccccc5C4=O)cc3)sc2c1,-4%,0.25µM*,1µM*,0.4µM*,0.32µM*,1.5µM*
COc1ccc(C(=O)O/N=C(\N)c2ccc(OC)c(OC)c2)cc1,nt,?,?,26%,nt,7.6µM*
CC[C@H](C)C(=O)O[C@H]1CCC=C2C=C[C@H](C)[C@H](CC[C@@H]3C[C@@H](O)CC(=O)O3)[C@H]21,-4%,-14%[46.1 µM],7%,-17%[46.1 µM],?,-11%
O=C(CN1CCCC1=O)NC1C2CC3CC(C2)CC1C3 (stereo unspecified),0%,1%,3%,1%,0%,3%
CC(=O)Nc1nc(C)c(-c2csc(Nc3cccc(C(C)=O)c3)n2)s1,nt,0.71µM*,0%,-20%,nt,?
O=C(NCC1CCCCC1)c1cc2ccccc2cc1O,nt,27%,0%,?,nt,12µM*
O=C(CNc1ccccc1)Nc1cccc2ccccc12,nt,6%,-6%,7%,nt,3%
O=C(Nc1ccc(F)cc1F)c1noc2c1CCc1ccccc1-2,nt,nt,nt,nt,11µM*,?
Cc1ccc(/C=C2\SC(=S)N(CCCC(=O)N3CCOCC3)C2=O)cc1,nt,-18%,-12%,-1%,nt,21µM*
Cc1ccc(C)c(CN2C(=O)C3(c4ccccc42)N(c2ccc(Cl)cc2)C(=O)CS3(=O)=O)c1 (stereo unspecified),nt,nt,nt,nt,nt,-7%
SMILES,KinaseGlo FLuc,Rab9 promoter act,ELG1 genotoxic,NPC1 promoter act,SMN2 splice up,FLuc modulator
CCc1ccc(-n2nc(CO)c(C(=O)NCCc3ccccc3)n2)cc1,nt,nt,nt,nt,4%,0%
CCOc1ccc(S(=O)(=O)NCCc2cn3ccccc3n2)cc1,nt,3%,13%,-3%,nt,1%
CCCOc1ccc(/C=N/NC(=S)Nc2ccccc2[N+](=O)[O-])c(O)c1,-11%,-16%,?,3%,-87%,3.4µM*
Cc1cccc(-c2nc(CCNC(=O)c3ccco3)cs2)c1,nt,nt,nt,nt,nt,-20%
CCOc1ccccc1NC(=O)N1CCC2(CC1)Oc1ccccc1C(=O)N2Cc1ccccc1F,nt,nt,nt,nt,-23%,-1%
CCCc1nnc(SCC(=O)Nc2ccc(NC(C)=O)cc2)n1-n1cccc1,nt,1%,-3%,3%,nt,0%
c1ccc(-n2ncc3c(NCCN4CCCCC4)ncnc32)cc1,0%,?,?,?,10%,19µM*
Cc1ccc(-c2cc(C(F)(F)F)n3nc(C(=O)Nc4ccc(Cl)c(C(F)(F)F)c4)cc3n2)cc1,nt,nt,nt,nt,4%,-2%
CCOc1ccccc1C(=O)Nc1cccc(-c2ccc(N3CCOCC3)nn2)c1,nt,4.5µM*,?,?,nt,1.5µM*
COc1cc(NC(=O)COC(=O)c2ccc3ccccc3n2)cc(OC)c1,nt,-2%,-3%,-1%,nt,-3%
Cc1ccccc1CNC(=O)c1ccc(CS(=O)Cc2ccc(Cl)cc2)o1 (stereo unspecified),nt,nt,nt,nt,nt,-10%
CC(O)c1nc2ccccc2n1Cc1nnc(-c2ccc(Cl)cc2)o1 (stereo unspecified),-5%,16%,11%,8%,-25%,17µM*
Cc1ccc2c(c1)c1ncnc(N3CCOCC3)c1n2C,-3%,0%,7%,-1%,-19%,15µM*
CCCCC(Sc1nc2cc3c(cc2c(=O)n1CCCC(=O)NCc1ccc(OC)cc1)OCO3)C(=O)OCC (stereo unspecified),nt,nt,nt,nt,nt,-2%
CCn1nc(C(=O)OCC(=O)c2c[nH]c3ccccc23)c2ccccc2c1=O,-3%,1%,3%,5%,-10%,24µM*
N/C(=N\OC(=O)COc1ccccc1)c1ccccn1,-5%,23%,?,19%,-9%[1.84 µM],?
CCOc1ccc(OCc2ccc(C(=O)N/N=C(\C)c3ccccn3)cc2)cc1,0%,-9%,?,-2%,-84%,12µM*
O=C(O)c1ccc2c(c1)C(=O)N(CCc1c[nH]c3ccccc13)C2=O,nt,3.2µM*,?,2.5µM*,nt,17µM*
O=C(CSc1ncc2c(n1)-c1ccccc1N(Cc1ccc(F)cc1)S2(=O)=O)NCc1ccccc1,nt,nt,nt,nt,nt,2%
COc1ccc(C(=O)Nc2cc(C(C)C)c(O)c(S(=O)(=O)c3ccc(OC)cc3)c2C)cc1,nt,nt,nt,nt,16µM*,?
CCN(C(=O)Cn1nc(C)c([N+](=O)[O-])c1C)C1CCS(=O)(=O)C1 (stereo unspecified),nt,-2%,-6%,2%,nt,5%
Oc1ccc(Br)cc1/C=N/N1CCCCC1,?,4.5µM*,?,?,17%[1.84 µM],9.5µM*
Cc1ccc(-n2nc(C)c3c2OC(N)=C(C#N)C3c2ccoc2)cc1 (stereo unspecified),-5%,12%,1%,7%,7%,11µM*
CSCC[C@H](NC(=O)Cc1c(C)c2c(cc(C)c3c(C)coc32)oc1=O)C(=O)O,nt,-9%,1%,-3%,nt,19µM*
Cc1occc1-c1nnc(SCC(=O)Nc2ccccn2)o1,1%,?,?,?,10µM*,-3%
O=C(Nc1ccccn1)c1cccs1,-22%,nt,nt,nt,30%,?
